This passage reports ΔTm results from ChEMBL document CHEMBL4649994.

Each structure is given as a SMILES string.

The assay deals with T1, Transcription intermediary factor 1-alpha (Homo sapiens) (UniProt O15164).
T1 sequence (whole entry): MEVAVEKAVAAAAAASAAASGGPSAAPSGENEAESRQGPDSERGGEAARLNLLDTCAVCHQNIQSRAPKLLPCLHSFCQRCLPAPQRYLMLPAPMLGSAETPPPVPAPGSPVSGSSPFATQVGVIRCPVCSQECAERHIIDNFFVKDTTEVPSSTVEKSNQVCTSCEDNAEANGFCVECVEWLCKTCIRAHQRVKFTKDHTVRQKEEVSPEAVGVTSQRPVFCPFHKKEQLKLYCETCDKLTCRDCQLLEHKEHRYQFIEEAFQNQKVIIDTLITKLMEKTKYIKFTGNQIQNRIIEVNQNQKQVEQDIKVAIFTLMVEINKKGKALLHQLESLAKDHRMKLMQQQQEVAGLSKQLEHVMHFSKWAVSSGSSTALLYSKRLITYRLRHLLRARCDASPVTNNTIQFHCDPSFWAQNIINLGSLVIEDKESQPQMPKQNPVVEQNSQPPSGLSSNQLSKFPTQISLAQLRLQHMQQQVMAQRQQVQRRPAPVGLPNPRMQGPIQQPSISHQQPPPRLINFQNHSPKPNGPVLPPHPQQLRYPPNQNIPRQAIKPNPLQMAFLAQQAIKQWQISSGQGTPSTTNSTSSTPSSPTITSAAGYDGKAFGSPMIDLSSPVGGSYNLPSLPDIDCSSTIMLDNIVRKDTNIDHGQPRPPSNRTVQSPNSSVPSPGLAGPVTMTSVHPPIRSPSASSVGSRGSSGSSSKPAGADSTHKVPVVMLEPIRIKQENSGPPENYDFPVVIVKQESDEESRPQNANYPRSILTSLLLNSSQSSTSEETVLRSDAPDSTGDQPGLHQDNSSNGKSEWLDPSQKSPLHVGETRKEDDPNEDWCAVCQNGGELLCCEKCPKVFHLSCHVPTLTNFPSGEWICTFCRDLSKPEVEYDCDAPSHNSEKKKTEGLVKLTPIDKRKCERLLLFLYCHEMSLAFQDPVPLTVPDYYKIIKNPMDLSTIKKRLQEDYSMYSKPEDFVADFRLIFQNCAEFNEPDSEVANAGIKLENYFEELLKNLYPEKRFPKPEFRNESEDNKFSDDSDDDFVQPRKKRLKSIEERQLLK
The following applies: Compound concentration 10.0 uM, Protein concentration 2.0 uM.

Broadly, the ΔTm is the change in melting temperature against a reference sample. Turning to `COc1ccccc1S(=O)(=O)Nc1ccc2c(c1)CN(C)C(=O)N2`, the shift in melting temperature (ΔTm) was 0.62 °C.
